The full list was thinned out, with hits kept by preference.
Tg IFNy HTS – blocks Toxoplasma gondii growth in the presence of IFN-gamma; Toxoplasma gondii growth in IFN-gamma-treated host cells; hits give low values; AID 1259416; activity change, negative = inhibition, % (no concentration beside the values); 69,000 tested, 3.8% active; in the data active means activity change below about -70%, passing the limit was not always enough;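 further: host cells are HeLa cells infected with Toxoplasma gondii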
An asterisk follows results filed as active; ! = a repeat was not active.

SMILES	Tg IFNy HTS
NC(N)=N/N=C/c1c(Cl)cccc1Cl	-4
COc1cccc(OC)c1C(=O)c1ccncc1	-24
CN(Cc1nc2ccc(Cl)cc2[nH]1)C(=O)c1cn(-c2ccccc2)nn1	-29
O=C(O)CCn1c(=O)sc2ccccc21	7
c1ccc2c(c1)CC1(CCCCC1)n1nnnc1-2	28
CC1CN(C(=O)c2nc3c(n2C(C)C)CCN(Cc2ccccc2)C3)CC(C)O1 (centres undefined)	-49
Cc1nc(NCCN(C)CCc2ccccc2)c2cnn(C)c2n1	-4
COc1cccc(-c2nc3c(s2)CN(S(=O)(=O)c2ccccc2Cl)CC3)c1	-102*
CN(C)[C@H]1CCO[C@]2(CCN(C(=O)Cc3ccc(F)cc3)C2)C1	0
Cn1cc(CNCC2CCN(c3ncc(C(=O)NO)cn3)CC2)c2ccccc21	-79*
Clc1ccc(SCc2ccsc2-c2ncns2)cc1	-77*
COC(=O)CSc1nnc([C@H](C)NC(=O)OC(C)(C)C)o1	13
Cc1nc(-c2ccc(F)cc2)sc1-c1ccc(SCc2ccccc2F)nn1	2
Cc1ccccc1CN(CCO)C(=O)c1c(Cl)c(C)nn1C	12
Cc1ccc(Oc2ccc(CNC(=O)c3c(-c4ccncc4)noc3C)cc2)cc1	-84*
Cc1ccc(-c2cnc(-c3ccccc3)sc2=O)cc1	70
COc1ccc(OC)c(CN(C(=O)CC2=CCNCC2)C2CCCC2)c1	10
Cc1nc(-c2ccc(F)cc2)sc1-c1ccc(SCc2ccc(Cl)cc2Cl)nn1	-3
COc1cccc(CNC(=O)c2nc(Nc3ccccc3)c3ccccc3n2)c1	-54
CCc1ccc(NS(=O)(=O)c2cc3c4c(c2)CCN4C(=O)CC3)cc1	-5
Cc1cc(NC(=O)c2ccccc2)no1	79
Cc1nc(-c2cccc(F)c2)sc1CCNC(=O)C(=O)Nc1ccc2c(c1)OCCO2	-34
CCC(C)Nc1nc(-c2nnc(-c3cccc(C)c3)o2)nc2ccccc12 (centres undefined)	-60
COCCNC(=O)C1CCCC12CCN(Cc1cn(C)nc1C)C2 (centres undefined)	3
Cn1cc(NC(=O)CN2CCCC2c2nc3ccc(F)cc3[nH]2)cn1 (centres undefined)	6
SMILES	Tg IFNy HTS
Cc1c(C)c(C)c2[nH]c(-c3ccc4c(c3)OCO4)nc2c1C	-95*
Nc1nnc(CC(=O)N2CCCC2)s1	30
CCOc1ccc(-c2nc3c(s2)CN(S(=O)(=O)c2cc(C)cc(C)c2)CC3)cc1	-95*
CC(C)=CCc1c2c(c3occ(-c4ccc(O)cc4)c(=O)c3c1O)C=CC(C)(C)O2	-82*
Cc1oc(-c2cccc(Cl)c2)nc1CN(C)S(=O)(=O)c1ccc(F)cc1	-16
FC(F)(F)c1cccc(-c2nnc(C3c4ccccc4Oc4ccccc43)o2)c1	-99*
Clc1ccc(SCc2csc(-c3ccno3)n2)cc1	-23
CCNC(=O)[C@H]1O[C@@H](n2cnc3c(N)nc(NCCc4ccc(CCC(=O)O)cc4)nc32)[C@@H](O)[C@@H]1O	22
Cc1ccc(F)cc1S(=O)(=O)N1CCC(c2nc(C(=O)N3CCCC3)c(C)o2)CC1	-82*
CC(=O)Nc1cccc(NC(=O)C(=O)NCCc2csc(-c3cccc(F)c3)n2)c1	34
CC(C)c1nccc(CN2CCN(Cc3ccc(Cl)cc3)CC2)n1	-62
CC(C)NC(=O)[C@@]12COC[C@@H]1CN(Cc1cnn(C)c1)C2	0
Cc1cnn(Cc2nc(-c3ccc(NC(=O)c4cccc(F)c4)cc3)oc2C)c1	-75*
CC(C)C(=O)N1C[C@@H]2OCCN(c3cnccn3)[C@H]2C1	58
CN(C)c1ncccc1CNC(=O)Cc1ccc(O)c(Cl)c1	-8
CNC(=O)[C@@H](NC(=O)[C@H](CC(C)C)[C@H](O)C(=O)NO)C(C)(C)C	14
CC1CCN(S(=O)(=O)N2CCN(c3nccs3)CC2)CC1	-11
CN(C)C(=O)N1CCOCC2(C1)CN(c1cnn(C)c1)C(=O)CO2 (centres undefined)	9
O=C(c1cccs1)N1CCCn2nnc(COCC3CC3)c2C1	-41
COc1ccccc1-n1c(=O)n(Cc2nc(-c3ccc(OC(C)C)cc3)oc2C)c(=O)c2cccnc21	16
COc1cccc2c(=O)c(C(=O)NCc3cccnc3)c[nH]c12	-8
CCOc1cc(C(=O)N2CCc3c([nH]c4ccccc34)C2c2ccccc2)cc(OCC)c1OCC (centres undefined)	-115*
CNCCCN1c2ccccc2CCc2ccccc21	-83*!
CCOc1cccc(C2c3[nH]c4ccccc4c3CCN2C(=O)c2ccc(OC)cc2)c1 (centres undefined)	-93*
CN1C(COCC2CC2)CCC12CCN(C(=O)CS(C)(=O)=O)CC2 (centres undefined)	5
SMILES	Tg IFNy HTS
CCC(=O)O[C@@]1(C(=O)CCl)[C@@H](C)C[C@H]2[C@@H]3C[C@H](F)C4=CC(=O)C=C[C@]4(C)[C@]3(F)[C@H](O)C[C@@]21C	3
Cc1ccc(C(=O)CSc2ncn(-c3ccccc3)n2)cc1	12
O=C(NCCc1csc(-c2ccc(Cl)cc2)n1)c1ccccc1C(F)(F)F	63
CC(c1cnn(C)c1)n1ccnc1-c1cccc(O)c1 (centres undefined)	-8
CN(C)CCCN1c2ccccc2Sc2ccccc21	-22
Cc1ccccc1NC(=O)N1CCC[C@]2(C(=O)N(C)C)CN(Cc3cnn(C)c3)C[C@H]2C1	3
COc1cccc(NC(=O)CN2CCC3(CC2)N=C(c2cccc(Cl)c2)C(=O)N3)c1	-22
Cc1ccc(Nc2nc(C(=O)NC3CCCCC3)nc3ccccc23)cc1	-52
COc1ccc(NC(=O)Cn2c(=O)cc(C(=O)N3CCOCC3)c3ccccc32)cc1	11
COCCN1CCCC12CCN(c1cccc(F)c1)CC2	-13
CCc1cn[nH]c1-c1c(F)cccc1F	7
COc1ccc(-c2ccc3ncc4c(c3c2)n(-c2ccc(N3CCNCC3)c(C(F)(F)F)c2)c(=O)n4C)cn1	-90*
O=c1[nH]c2cc(Cl)c(Cl)c([N+](=O)[O-])c2[nH]c1=O	17
Cc1oc(-c2ccccc2)nc1Cn1nnc(C(=O)Nc2ccc(F)cc2F)c1C	54
O=C(Nc1cccc(Cl)c1)C1=NOC2(CCCN(S(=O)(=O)c3ccccc3)C2)C1 (centres undefined)	-4
Cc1nc(CN2CCC3(CCCO3)CCC2=O)co1 (centres undefined)	-37
O=C(O)c1cc2ccccc2s1	-71*
OC1(c2ccccc2)c2ccccc2-c2ccccc21	26
COc1ccc(S(=O)(=O)Nc2cccnc2)cc1C(=O)N1CCCCCC1	10
Cc1ccc(CN2C[C@H]3COC[C@@H](C(=O)N4CCCCO4)[C@H]3C2)o1	5
O=C(NCc1ccc2[nH]c(=O)[nH]c2c1)C1CN(c2ncccn2)CCO1 (centres undefined)	5
COc1cc2c(cc1-c1nccn1CCn1nc(C)cc1C)CCC2	-1
Cn1ncc(CN2CCN(Cc3cccc(F)c3)CC2)c1C1CC1	-1
CC(=O)N[C@@H]1c2ccccc2C2(CCN(C(=O)/C=C/c3ccccc3F)CC2)[C@H]1OCc1ccccc1	1
COc1c(C)cc(-c2cncc(C(N)=O)c2)cc1C	-5
